According to PMC4336329 (PLoS ONE, 2015):
The campaign covered roughly 310,000 compounds. About 2,200 (0.71%) showed an effect of 50% or more. The effect is printed as a negative number. The list comes from a sample in which strong results are over-represented; it also holds similar structures and randomly drawn compounds.

target: human ether-à-go-go-related gene (hERG) potassium channel (human, UniProt Q12809); test: primary screen, population patch clamp on CHO cells stably expressing hERG; higher = less effect of the substance
Description: Briefly, Chinese hamster ovary (CHO) cells stably expressing the hERG channel were dislodged from tissue culture flasks and dispensed into PPC plates. […] During the recording, background leak currents were estimated by a 100 ms step to -80 mV from an initial holding potential of -70 mV and subtracted from the subsequent current measurement. The campaign was conducted in two phases using slight differences in recording protocol. In the first phase, the initial voltage pulse used a 100 ms step to -30 mV from a holding potential of -70 mV, a 2 s conditioning step to +25 mV, and a 2 s test step to -30 mV. During the second phase of the screen, the potential during the conditioning step was raised to +45 mV. In both phases of the campaign, a secondary voltage pulse was applied using the same parameters as the second phase initial pulse. The initial and secondary pulses were applied in the absence of compound, and upon application of 1 μM and 10 μM test concentrations. Small molecule effects on hERG current density were quantified by […].

Sequence of human ether-à-go-go-related gene (hERG) potassium channel (Q12809 whole entry, looked up): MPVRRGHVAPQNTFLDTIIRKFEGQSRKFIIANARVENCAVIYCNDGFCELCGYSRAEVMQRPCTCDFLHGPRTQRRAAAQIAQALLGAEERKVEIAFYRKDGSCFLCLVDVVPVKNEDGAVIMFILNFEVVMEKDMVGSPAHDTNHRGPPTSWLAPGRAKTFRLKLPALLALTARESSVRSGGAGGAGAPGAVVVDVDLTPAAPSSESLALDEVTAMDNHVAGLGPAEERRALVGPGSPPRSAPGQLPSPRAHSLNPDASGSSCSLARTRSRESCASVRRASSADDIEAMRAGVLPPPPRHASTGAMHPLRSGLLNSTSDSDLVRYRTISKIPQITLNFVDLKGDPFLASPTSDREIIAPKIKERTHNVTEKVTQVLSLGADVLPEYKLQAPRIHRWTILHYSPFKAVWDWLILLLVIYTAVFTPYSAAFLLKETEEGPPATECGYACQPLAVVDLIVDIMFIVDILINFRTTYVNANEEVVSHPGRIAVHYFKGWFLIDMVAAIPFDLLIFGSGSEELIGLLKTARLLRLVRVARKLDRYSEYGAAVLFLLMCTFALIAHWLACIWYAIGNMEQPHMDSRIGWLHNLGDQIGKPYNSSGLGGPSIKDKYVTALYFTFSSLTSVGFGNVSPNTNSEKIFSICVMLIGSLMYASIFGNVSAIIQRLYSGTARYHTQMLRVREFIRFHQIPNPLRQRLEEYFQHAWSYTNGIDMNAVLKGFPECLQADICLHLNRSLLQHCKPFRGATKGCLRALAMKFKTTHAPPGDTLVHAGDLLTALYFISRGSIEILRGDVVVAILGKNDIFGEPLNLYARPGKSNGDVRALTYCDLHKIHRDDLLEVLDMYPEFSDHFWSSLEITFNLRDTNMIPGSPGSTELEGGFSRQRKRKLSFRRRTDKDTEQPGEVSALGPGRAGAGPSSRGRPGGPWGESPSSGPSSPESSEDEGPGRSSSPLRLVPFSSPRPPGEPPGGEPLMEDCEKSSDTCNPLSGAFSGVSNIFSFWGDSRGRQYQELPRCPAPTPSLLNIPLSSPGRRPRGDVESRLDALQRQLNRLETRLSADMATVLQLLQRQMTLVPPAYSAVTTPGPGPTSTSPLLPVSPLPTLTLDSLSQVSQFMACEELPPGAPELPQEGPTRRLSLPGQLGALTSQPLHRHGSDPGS

SMILES	hERG current change (%, negative = inhibition) at 1uM [%]
Cl.OC(COCC1COc2ccccc2O1)CN1CCN(c2ccc(F)cc2)CC1 (stereo not shown)	-57.6
OCC1(Cc2ccc(Cl)cc2)CCN(Cc2ccc3nsnc3c2)CC1	-6.01
Cc1cc(C)cc(NC(=S)NC2CC3CCCC(C2)N3C2CC2)c1 (stereo not shown)	-32
COc1ccc(NC(=O)Cn2nnc(-c3ccccc3F)n2)cc1	8.09
Cc1cc2oc(C(=O)N(Cc3ccccc3)c3ccccn3)cc(=O)c2cc1Cl	10.6
c1ccc2c(c1)nc(NCc1ccc3c(c1)OCO3)n2CCN1CCOCC1	-40.7
COc1cccc(/C=C/C(=O)OCC(=O)Nc2cc(C(F)(F)F)ccc2Cl)c1	8.68
CCOC(=O)C1CCCN(CCCc2ccccc2)C1 (stereo not shown)	-2.62
c1ccc(C(c2nnnn2Cc2ccco2)N2CCN(c3nc4ccccc4s3)CC2)cc1 (stereo not shown)	8.1
COc1ccc(/C=N/Nc2nc(N3CCCC3)nc(N3CCCC3)n2)cc1O	7.51
COc1ccc(CCNC(C)CCc2ccc(OC)cc2)cc1 (stereo not shown)	-2.61
Cc1csc(NC(=O)C2=NN(c3ccccc3)C(=O)CC2)n1	9.03
O=C(Nc1ccccc1N1CCOCC1)c1cccc([N+](=O)[O-])c1	2.37
O=P(O)(O)C(O)C(F)(F)C(F)(F)C(F)(F)C(F)F (stereo not shown)	21.8
O=C(Oc1ccc2ccc(=O)oc2c1)c1ccccc1	9.28
COc1cccc(C(=O)CN2CCN(S(=O)(=O)c3cccc([N+](=O)[O-])c3)CC2)c1	6.87
Cc1ccc(S(=O)(=O)N2CCCC2C(=O)NCc2ccco2)cc1 (stereo not shown)	8.74
CCOc1ccccc1OCC(=O)O	12.1
O=C(OCc1ccc([N+](=O)[O-])cc1)c1cc(S(=O)(=O)N2CCCCC2)ccc1N1CCOCC1	-77.9
COc1ccc(Cn2c(=N)c(C(=O)NC3CCCCC3)cc3c(=O)n4ccccc4nc32)cc1	-5.89
Cc1cccc(NC(=O)C2CCN(S(=O)(=O)c3cccs3)CC2)n1	2.08
O=C(C1COc2ccccc2O1)N1CCN(c2ccc(F)cc2)CC1 (stereo not shown)	-9.29
Fc1ccc(NC(=S)Nc2ccc(F)c(Cl)c2)cc1Cl	7.52

SMILES	hERG current change (%, negative = inhibition) at 1uM [%]
CC1CN(S(=O)(=O)c2cccc(C(=O)NCC3COc4ccccc4O3)c2)CC(C)O1 (stereo not shown)	0.895
Cc1nc2ccccn2c1CN(C)C(=O)C1CCC(=O)N(Cc2cccc(F)c2)C1 (stereo not shown)	-58
CC(C)Oc1ccc(CCC(=O)N/N=C/c2ccc3c(c2)OCO3)cc1	16.1
CCOc1ccc(CN(C)CC(O)COC(c2ccc(OC)cc2)c2ccc(OC)cc2)cc1 (stereo not shown)	-81.9
C#CCNC(=O)C1CCN(c2cc(C)nc(-c3ccccc3)n2)CC1	-8.78
C=CCn1c(SCC(=O)NNC(=O)Nc2cccc(Cl)c2)nnc1-c1ccccc1	6.04
Cc1ccc(CN2CCCC(C(=O)c3ccc4c(c3)OCO4)C2)cc1C (stereo not shown)	-27.1
CC(=O)NS(=O)(=O)c1ccc(NC(=O)CC(C)c2ccccc2)cc1 (stereo not shown)	2.97
Cc1ccc(C(=O)N2CCN(c3ccc([N+](=O)[O-])cc3)CC2)o1	-79
O=C(C1CCCN(S(=O)(=O)c2ccccc2)C1)N1CCN(c2ccccc2)CC1 (stereo not shown)	-12.7
Cc1cc(C=C(C#N)C#N)ccc1N1CCCC1	-68.6
Cc1cccc(NC(=O)CSc2cccc3cccnc23)c1C	13.9
CCOC(=O)c1c(NC(=S)Nc2ccccc2)sc2c1CCN(CC)C2	-80.2
COc1ccc(C(=O)C2CCN(C(=S)Nc3ccc(F)cc3)CC2)cc1	-6.05
COc1ccccc1C(=O)Nc1ccnn1C1CCN(Cc2cnn(C)c2C)CC1	-28.8
CCN(Cc1ccc(O)cc1)CC1CCCN(CCc2cccc(F)c2)C1 (stereo not shown)	-8.8
Cc1cccn2c(=O)c3cc(S(=O)(=O)c4ccccc4)c(=N)n(Cc4ccco4)c3nc12	5.3
Cc1oc(-c2ccccc2Cl)nc1CN1C(=O)CN=C(c2ccccc2)c2ccccc21	9.3
CN(C)CCCNC(=O)c1ccc(Cl)c(S(=O)(=O)N2CCCCCC2)c1.Cl	-70
Cc1cccc(NC(=O)CCN2CCN(C/C=C/c3ccccc3)CC2)c1.Cl	-82.5
CCCOc1ccc(C2=CSC3=NCCN23)cc1[N+](=O)[O-]	-68.4
Cc1ccc(Oc2cc(C#N)c(C#N)cc2-n2nnc3ccccc32)cc1C	7.63
CC(C)c1csc(CN2CCN(Cc3ccc(F)cc3)C(CCO)C2)n1 (stereo not shown)	-4.26
